Data taken from PubChem BioAssay (NCATS).
Records with an inconclusive call do not appear. Where a call stands in place of a potency, no number is given. Activity calls are given as the source filed them. Calls come from the whole dose curve; as a rule, active = well fitted curve in the direction sought with a large enough effect; inconclusive = small, poorly fitted or top-dose-only effect, or another doubt; inactive = no such curve, though single readings can be large; an effect the other way counts as inactive or inconclusive.

Columns and labels:
[1] = molecular target: Aldehyde dehydrogenase, mitochondrial (Homo sapiens) (UniProt P05091); experiment: qHTS for Inhibitors of the Aldehyde Dehydrogenase Family (ALDH2) Primary screen (AID 2061308); note: nearly all actives have a fitted effect of over 55% in size
[2] = molecular target: Retinaldehyde dehydrogenase 3 (Homo sapiens) (UniProt P47895); experiment: qHTS for Inhibitors of the Aldehyde Dehydrogenase Family (ALDH1A3) Primary screen (AID 2061315)

CCCCN(C)C(=O)Cn1nc(-c2cncnc2)ccc1=O
Potency [1]: inactive
Potency [2]: inactive

NC(=O)C1CCN(c2cc(-c3ccc4c(c3)OCCCO4)ncn2)CC1
Potency [1]: inactive
Potency [2]: inactive

CCCn1c(-c2ccc(F)cc2)nc2c(N3CCC(N(C)C)C3)nc(C)nc21 (stereo not drawn)
Potency [1]: inactive
Potency [2]: inactive

Cc1cc(N[S+](=O)([O-])c2ccc3c(c2)CCC(=O)N3C)ccc1F
Potency [1]: inactive
Potency [2]: inactive

COc1ccccc1NC(=O)C1=C(C)NC(Nc2nc3ccccc3o2)=NC1c1ccccc1Br (stereo not drawn)
Potency [1]: inactive
Potency [2]: inactive

Cc1ccc(C)c(SC2CS(=O)(=O)c3ccccc32)c1 (stereo not drawn)
Potency [1]: inactive
Potency [2]: inactive

O=C(COC(=O)CNC(=O)c1ccccc1Cl)Nc1cc(C(F)(F)F)ccc1Cl
Potency [1]: inactive
Potency [2]: inactive

N#Cc1nc(Nc2cc(F)cc(F)c2)nc(Nc2cc(F)cc(F)c2)n1
Potency [1]: inactive
Potency [2]: inactive

O=C([C@@H](Cc1ccc(O[S+](=O)([O-])c2cccnc2)cc1)N[S+](=O)([O-])c1cccc2cccnc12)N1CCN(c2ccccc2)CC1
Potency [1]: inactive
Potency [2]: inactive

Cc1cc(NS(=O)(=O)CCNC(=O)Cc2ccc(Cl)c(Cl)c2)no1
Potency [1]: inactive
Potency [2]: inactive

COc1cnc(-c2ccccc2C(C)C)nc1NCc1ccc(-c2cccnc2)cc1
Potency [1]: inactive
Potency [2]: inactive

Cc1ccccc1C(=O)NCC(=O)OC(C(=O)Nc1cc(C(F)(F)F)ccc1Cl)c1ccccc1 (stereo not drawn)
Potency [1]: inactive
Potency [2]: inactive

Cc1noc(C)c1-c1ccc2ncnc(NCc3ccc(-c4ccccc4)cc3)c2c1
Potency [1]: inactive
Potency [2]: inactive

COc1cccc(CNc2ccc(S(=O)(=O)Nc3nc4ccccc4o3)cc2)c1O
Potency [1]: inactive
Potency [2]: inactive

Cc1ccc(-c2csc(NC(=O)c3ccncc3NS(=O)(=O)c3ccc(C)cc3)n2)cc1
Potency [1]: inactive
Potency [2]: inactive

Cc1cc2c(s1)c1cnn(Cc3cc(F)c(F)c(F)c3F)c(=O)c1n2C
Potency [1]: inactive
Potency [2]: inactive

O=C(OCC#CCSc1nnc(-c2ccccc2F)o1)c1ccc(F)cc1
Potency [1]: inactive
Potency [2]: inactive

COCCNc1nc(C)nc2c1nc(-c1ccccc1)n2C1CCN(Cc2ccccc2)C1 (stereo not drawn)
Potency [1]: inactive
Potency [2]: inactive

C#CCOc1ccc(C(C)=O)cc1-c1nnc2n1N=C(c1ccc(OC)c(OC)c1)CS2
Potency [1]: inactive
Potency [2]: inactive

Cn1nnnc1Sc1ncnc2n[nH]c(-c3cccc(S(C)(=O)=O)c3)c12
Potency [1]: inactive
Potency [2]: inactive

Cc1ccc(S(=O)(=O)Nc2cnccc2C(=O)Nc2nc(-c3ccc(Oc4ccccc4)cc3)cs2)cc1
Potency [1]: inactive
Potency [2]: inactive

CCC(=O)NC(c1ccco1)c1cc(Cl)c2cccnc2c1O (stereo not drawn)
Potency [1]: inactive
Potency [2]: inactive

O=C(Nc1ncc(Cc2ccc(C(F)(F)F)cc2)s1)c1ccco1
Potency [1]: inactive
Potency [2]: inactive

Cn1c2cc(B(O)O)sc2c2cnn(Cc3ccccc3F)c(=O)c21
Potency [1]: inactive
Potency [2]: inactive

Cc1cc2c(s1)c1cnn(Cc3ccccc3)c(=O)c1n2C
Potency [1]: inactive
Potency [2]: inactive

CC(=O)N1CCN(C(=O)COC(=O)c2ccc([S+](C)(=O)[O-])c([N+](=O)[O-])c2)CC1
Potency [1]: inactive
Potency [2]: inactive

Cc1ccc(-c2cnn(CC(=O)N(C)C(C)c3ccco3)c(=O)c2)cc1 (stereo not drawn)
Potency [1]: inactive
Potency [2]: inactive

Cc1ccc(OCCn2c(CCNC(=O)C(C)(C)C)nc3ccccc32)cc1
Potency [1]: inactive
Potency [2]: inactive

COc1cccc(C2c3c(ncn(-c4ccc(C#N)cc4)c3=N)Oc3ccc4ccccc4c32)c1 (stereo not drawn)
Potency [1]: inactive
Potency [2]: inactive

Nc1nc2c(ncn2C2OC3COP(=O)(O)OC3C2O)c(=O)[nH]1 (stereo not drawn)
Potency [1]: inactive
Potency [2]: inactive

O=C(Nc1nc(-c2ccccc2)cs1)c1ccncc1NS(=O)(=O)c1cccnc1
Potency [1]: inactive
Potency [2]: inactive

Cc1ccc(-c2cc(C(=O)Nc3ccccc3)c3ccccc3n2)cc1C
Potency [1]: inactive
Potency [2]: inactive

Cc1ccc(S(=O)(=O)Nc2ccccc2C(=O)Nc2ccc(-c3ccccc3)cc2)cc1
Potency [1]: inactive
Potency [2]: inactive

COc1ccc(C2=Nn3c(nnc3-c3ccccc3OC)SC2)cc1OCC1CC1
Potency [1]: inactive
Potency [2]: inactive

CC(C)(C)c1ccc(CSc2nc3ncc(Br)cc3[nH]2)cc1
Potency [1]: inactive
Potency [2]: inactive

COc1ccc(-c2ccc3ncnc(N(C)Cc4csc(C)n4)c3c2)cc1OC
Potency [1]: inactive
Potency [2]: inactive

CCOc1ccccc1CNc1ncnc2ccc(-c3c(C)noc3C)cc12
Potency [1]: inactive
Potency [2]: inactive

FC(F)(F)c1cccc(N2CCN(C(=S)Nc3ncnc4ccccc34)CC2)c1
Potency [1]: inactive
Potency [2]: inactive

CC(=O)Nc1sc2c(c1-c1nc3ccccc3s1)CCCN(C(C)C)C2
Potency [1]: inactive
Potency [2]: inactive

COc1ccc([S+](=O)([O-])N2CCCN([S+](=O)([O-])c3ccc(OC)c(NC(C)=O)c3)CC2)cc1NC(C)=O
Potency [1]: inactive
Potency [2]: inactive

CCc1cccc(CC)c1NC(=O)c1nn(C)c2c1CCc1cnc(Nc3ccc(C(=O)NC4CCN(C)CC4)cc3OC(F)(F)F)nc1-2
Potency [1]: inactive
Potency [2]: inactive

O=C(CNC(=O)C1CCCCCC1)OC(C(=O)Nc1cc(C(F)(F)F)ccc1Cl)c1ccccc1 (stereo not drawn)
Potency [1]: inactive
Potency [2]: inactive

CC(=O)O[C@@H]1C=C2[C@H](CC[C@@]3(C)[C@@]2(O)CC[C@H]2Cc4c([nH]c5ccccc45)[C@@]23C)O[C@@H]1C(C)(C)O
Potency [1]: inactive
Potency [2]: inactive

O=S(=O)(NC1CCN(S(=O)(=O)c2ccc3c(c2)OCCO3)CC1)c1c(F)cccc1F
Potency [1]: inactive
Potency [2]: inactive

Cc1cc(-c2nnc3n2CCCCC3)c(C)n1-c1ccc(C#N)cc1
Potency [1]: inactive
Potency [2]: inactive

O=C1CCc2cc(S(=O)(=O)Nc3ccc(F)c(Cl)c3)c(F)cc2N1
Potency [1]: inactive
Potency [2]: inactive

CC(=O)Nc1cccc(S(=O)(=O)N2CCN(S(=O)(=O)c3c(F)cccc3F)CC2)c1
Potency [1]: inactive
Potency [2]: inactive

COc1ccc(-c2nnc3n2N=C(c2ccc(OC)cc2OC)CS3)cc1
Potency [1]: inactive
Potency [2]: inactive

CC(C)(C)Cc1nnc(NC(=O)CSc2ccccc2)s1
Potency [1]: inactive
Potency [2]: inactive

Cc1cc(NS(=O)(=O)c2ccc3c(c2)CCC(=O)N3)ccc1F
Potency [1]: inactive
Potency [2]: inactive

Cc1nc2ccc(Nc3nc(-c4ccncc4)nc4ccccc34)cc2s1
Potency [1]: inactive
Potency [2]: inactive

C#CCOc1cc(C2=Nn3c(nnc3-c3ccc(OCC(C)=O)cc3)SC2)ccc1OC
Potency [1]: inactive
Potency [2]: inactive

Clc1ccc(-c2nc3ccccc3s2)cc1
Potency [1]: inactive
Potency [2]: inactive

Cc1cc(C)nc(NC(=S)N2CCN(c3cccc(OC(F)F)c3)CC2)c1
Potency [1]: inactive
Potency [2]: inactive

Cc1cc2c(s1)c1cnn(Cc3c(F)c(F)cc(F)c3F)c(=O)c1n2C
Potency [1]: inactive
Potency [2]: inactive

Cc1ccc(C)c(OCCn2c(CCNC(=O)C3CCCCC3)nc3ccccc32)c1
Potency [1]: inactive
Potency [2]: inactive

O=C(Cn1nc(C2CCCCC2)ccc1=O)NCCc1ccccc1
Potency [1]: inactive
Potency [2]: inactive

CN(CCC1CCCO1)c1ncnc2ccc(-c3ccc4c(c3)OCO4)cc12 (stereo not drawn)
Potency [1]: inactive
Potency [2]: inactive

Cc1noc(C)c1-c1ccc2ncnc(NCc3ccc(C(F)(F)F)cc3)c2c1
Potency [1]: inactive
Potency [2]: inactive

N/C(=N\c1nnc(-c2ccncc2)s1)Nc1ccc(F)c(C(F)(F)F)c1
Potency [1]: inactive
Potency [2]: inactive

CCn1cnc2c(Nc3cc(F)cc(F)c3)nc(C(=O)COc3c(F)c(F)cc(F)c3F)nc21
Potency [1]: inactive
Potency [2]: inactive

CC(=O)C1CCN(c2ncc(-c3ccc4c(c3)OCCCO4)s2)CC1
Potency [1]: inactive
Potency [2]: inactive

Cc1nc(NCc2ccccc2)c2nc(-c3ccccc3)n(CCCN3CCOCC3)c2n1
Potency [1]: inactive
Potency [2]: inactive

CCOC(=O)c1csc(-n2nc(-c3ccc(F)c(F)c3)c(Cc3ccc(S(N)(=O)=O)cc3)c2N)n1
Potency [1]: inactive
Potency [2]: inactive

O=C(Nc1ccc(F)c(C(F)(F)F)c1)Nc1cccc(-c2ccncc2)n1
Potency [1]: inactive
Potency [2]: inactive

O=C(Nc1ccc(C(=O)Nc2nccs2)cc1)c1ccc2ccccc2c1
Potency [1]: inactive
Potency [2]: inactive

NC(=O)c1c(NC(=O)c2ccncn2)sc2c1CCCC2
Potency [1]: inactive
Potency [2]: inactive

CCCn1c(C)nc2c(N(CCN(C)C)Cc3ccccc3)nc(C)nc21
Potency [1]: inactive
Potency [2]: inactive

O=C(Nc1ncc(Cc2ccc(C(F)(F)F)cc2)s1)c1cccc(-c2ccccc2)c1
Potency [1]: inactive
Potency [2]: inactive

O=C(OCC#CCSc1nnc(-c2cccc3ccccc23)o1)C1CCCC1
Potency [1]: inactive
Potency [2]: inactive

COc1ccc(C2Nc3ccccc3C(=O)N2Cc2ccncc2)cc1COc1c(C)cc(NC(C)=O)cc1C (stereo not drawn)
Potency [1]: inactive
Potency [2]: inactive

O=C(Nc1ccc(-c2nc3ccccc3[nH]2)cc1)c1ccc2sccc2c1
Potency [1]: inactive
Potency [2]: inactive

Cn1nnnc1Sc1ncnc2scc(-c3ccc(C(F)(F)F)cc3)c12
Potency [1]: inactive
Potency [2]: inactive

CCOC(=O)C1CCN(C(=O)C2(NC(=O)Nc3ccccc3Cl)CCCCC2)CC1
Potency [1]: inactive
Potency [2]: inactive

CCCn1c(-c2ccc(F)cc2)nc2c(NCCCCN(CC)CC)nc(C)nc21
Potency [1]: inactive
Potency [2]: inactive

Cc1cc(C)nc(NC(=S)N2CCN(c3nsc4ccccc34)CC2)c1
Potency [1]: inactive
Potency [2]: inactive

Cc1cccc(-n2cnc3cc(C(=O)N4CCC(C#N)CC4)ccc32)c1
Potency [1]: inactive
Potency [2]: inactive

Cc1ccc(OCCn2c(CCNC(=O)Cc3cccc(F)c3)nc3ccccc32)cc1
Potency [1]: inactive
Potency [2]: inactive

Cc1cc(N[S+](=O)([O-])c2ccc(NC(=O)Cc3cccc(Cl)c3Cl)cc2)no1
Potency [1]: inactive
Potency [2]: inactive

CCCn1c(C)nc2c(N3CCC(N4CCN(C)CC4)CC3)nc(C)nc21
Potency [1]: inactive
Potency [2]: inactive

CC(=O)Nc1sc2c(c1-c1nc(-c3ccccc3)cs1)CCN(C(C)C)C2
Potency [1]: inactive
Potency [2]: inactive

C/C=C(\C)C(=O)OC1C(C)C2(O)C(C=C(CO)CC3(O)C(=O)C(C)=CC32)C2C(C)(C)C12OC(=O)C(C)C (stereo not drawn)
Potency [1]: inactive
Potency [2]: inactive

NC(=O)C1CCN(c2nc(-c3cccc([N+](=O)[O-])c3)cs2)CC1
Potency [1]: inactive
Potency [2]: inactive

O=S(=O)(c1ccc2c(c1)OCCCO2)N1CCN(S(=O)(=O)c2c(F)cccc2F)CC1
Potency [1]: inactive
Potency [2]: inactive
